# Compound activity as filed in PubChem.
# JMJD2A Tudor: inhibitors of human JMJD2A Tudor domain; O75164; AlphaScreen JMJD2A-Tudor / H3K4me3 peptide binding; Potency, µM (doses to about 114 µM), inactives show at the top dose activity change, negative = inhibition, hits mostly inhibitors; actives 4.4% (n = 390,000); AID 504339; further: on the % scale 0 is the no-effect control and ±100 the full control effect; nearly all actives have a fitted effect of over 50% in size
# 12-LOX inh: inhibitors of human 12S-lipoxygenase ALOX12. P18054. actives 1.1% (n = 580,000). purified 12hLO, xylenol orange hydroperoxide absorbance. Potency, µM (titrated, usually from 108 µM), without a hit: at the top dose activity change, negative = inhibition, most hits filed as inhibitors; further: on the % scale 0 is the no-effect control and ±100 the full control effect
#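 Purified human 12hLO (150 nM final) in 25 mM Hepes, 0.01% Triton X-100, pH 7.0 was preincubated 15 min at room temperature with compound. Then 40 uM arachidonic acid was added, 30 min. Hydroperoxide was read by Fe-XO absorbance ratio 573/405 nm.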
# BAZ2B block: blocks human BAZ2B | AlphaScreen BAZ2B-H3K14Ac peptide displacement | Potency, µM (doses to about 114 µM), inactives show at the highest dose activity change, negative = inhibition, usual class: inhibitors | actives 4.4% (n = 360,000) | AID 504333; further: on the % scale 0 is the no-effect control and ±100 the full control effect; nearly all actives have a fitted effect of over 60% in size
# Target sequence (Q9UIF8 whole entry, looked up): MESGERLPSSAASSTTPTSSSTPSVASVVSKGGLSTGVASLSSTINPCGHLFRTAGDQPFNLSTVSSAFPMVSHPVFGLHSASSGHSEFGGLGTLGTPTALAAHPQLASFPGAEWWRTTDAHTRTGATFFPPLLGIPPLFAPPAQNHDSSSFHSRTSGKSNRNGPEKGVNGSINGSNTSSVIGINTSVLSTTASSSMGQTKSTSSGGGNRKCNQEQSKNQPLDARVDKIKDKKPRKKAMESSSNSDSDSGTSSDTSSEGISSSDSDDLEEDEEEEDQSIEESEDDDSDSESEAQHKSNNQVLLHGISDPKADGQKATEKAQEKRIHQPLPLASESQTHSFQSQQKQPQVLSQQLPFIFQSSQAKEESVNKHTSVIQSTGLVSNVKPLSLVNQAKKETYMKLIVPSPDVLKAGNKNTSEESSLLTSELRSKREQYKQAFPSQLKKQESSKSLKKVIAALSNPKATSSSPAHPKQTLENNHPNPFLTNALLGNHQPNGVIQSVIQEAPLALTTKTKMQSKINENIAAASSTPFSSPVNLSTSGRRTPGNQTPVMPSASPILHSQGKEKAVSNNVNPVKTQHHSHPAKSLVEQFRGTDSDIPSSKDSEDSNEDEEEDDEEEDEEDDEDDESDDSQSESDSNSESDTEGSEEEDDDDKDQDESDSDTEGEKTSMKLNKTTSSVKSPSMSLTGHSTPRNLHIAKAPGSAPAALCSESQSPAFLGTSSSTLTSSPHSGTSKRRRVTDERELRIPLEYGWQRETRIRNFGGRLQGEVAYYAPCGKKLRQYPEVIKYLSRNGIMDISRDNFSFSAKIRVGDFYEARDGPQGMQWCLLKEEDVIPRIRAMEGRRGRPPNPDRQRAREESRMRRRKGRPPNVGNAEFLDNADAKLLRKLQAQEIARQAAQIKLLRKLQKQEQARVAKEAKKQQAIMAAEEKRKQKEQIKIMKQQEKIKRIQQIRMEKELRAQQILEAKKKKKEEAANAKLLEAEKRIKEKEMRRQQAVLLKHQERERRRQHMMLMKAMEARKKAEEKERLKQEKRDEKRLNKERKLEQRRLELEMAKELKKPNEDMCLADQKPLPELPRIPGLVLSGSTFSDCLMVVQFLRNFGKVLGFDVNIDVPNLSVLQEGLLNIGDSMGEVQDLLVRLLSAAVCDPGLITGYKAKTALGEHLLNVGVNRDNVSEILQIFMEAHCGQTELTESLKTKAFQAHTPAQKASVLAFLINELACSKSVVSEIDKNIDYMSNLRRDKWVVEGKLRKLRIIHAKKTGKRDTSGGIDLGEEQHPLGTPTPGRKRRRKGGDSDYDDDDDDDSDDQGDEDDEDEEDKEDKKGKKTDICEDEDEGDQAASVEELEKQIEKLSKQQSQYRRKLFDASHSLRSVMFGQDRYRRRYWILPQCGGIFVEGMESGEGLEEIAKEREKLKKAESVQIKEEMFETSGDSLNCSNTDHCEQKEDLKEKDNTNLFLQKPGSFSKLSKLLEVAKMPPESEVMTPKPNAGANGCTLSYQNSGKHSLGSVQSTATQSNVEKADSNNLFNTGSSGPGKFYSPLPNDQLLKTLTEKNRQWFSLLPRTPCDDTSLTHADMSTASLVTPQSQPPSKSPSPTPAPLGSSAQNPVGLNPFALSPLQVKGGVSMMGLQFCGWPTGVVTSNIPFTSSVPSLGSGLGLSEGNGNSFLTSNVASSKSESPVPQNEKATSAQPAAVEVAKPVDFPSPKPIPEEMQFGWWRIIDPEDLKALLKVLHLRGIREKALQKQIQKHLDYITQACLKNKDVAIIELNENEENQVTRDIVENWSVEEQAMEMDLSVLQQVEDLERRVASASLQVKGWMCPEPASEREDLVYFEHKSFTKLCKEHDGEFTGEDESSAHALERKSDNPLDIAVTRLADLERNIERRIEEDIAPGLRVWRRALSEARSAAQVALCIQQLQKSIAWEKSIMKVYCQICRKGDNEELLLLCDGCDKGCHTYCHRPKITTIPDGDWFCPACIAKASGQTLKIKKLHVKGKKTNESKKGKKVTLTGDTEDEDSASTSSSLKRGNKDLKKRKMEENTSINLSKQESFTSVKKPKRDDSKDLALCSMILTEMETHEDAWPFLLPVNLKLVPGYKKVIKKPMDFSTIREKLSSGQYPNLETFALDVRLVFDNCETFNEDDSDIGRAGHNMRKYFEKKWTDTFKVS
#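 Complex of BAZ2B and biotin-H3K14Ac (50 nM apiece) forms over 30 min at RT, then faces library compounds up to 110 uM for another 30 min; AlphaScreen beads added, 20 min dark incubation, luminescence read.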
# G9a inh: inhibitors of human histone lysine methyltransferase G9a. Q96KQ7. G9a H3K9 monomethylation, AlphaScreen, 2 h. Potency, µM (doses to about 102 µM), for the others: top-dose activity, negative = inhibition, most hits filed as inhibitors. actives 8.8% (n = 350,000). AID 504332; further: on the % scale 0 is the no-effect control and ±100 the full control effect; nearly all actives have a fitted effect of over 75% in size
#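 Using a bead-based AlphaScreen, monomethylated H3K9 product from 2 h room-temperature reactions (G9a 20 nM, peptide 500 nM, SAM 20 uM) was detected with 0.5 ug/mL rabbit anti-H3K9me1 antibody.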
# HP1b chromo inh: inhibitors of HP1-beta chromodomain binding to methylated histone tails. P83916. actives 0.56% (n = 390,000). AlphaScreen HP1-beta / biotin-H3K9me3 peptide binding. Potency, µM (doses to about 114 µM), inactives show at the top dose activity change, negative = inhibition, actives largely listed as inhibitors; further: nearly all actives have a fitted effect of over 70% in size
#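 HP1-beta protein (50 nM final) preincubated 30 min at room temperature with biotinylated H3(1-18)K9me3 peptide (50 nM) in PBS pH 7.4, 0.01% Tween-20, then compound added for 30 min. AlphaScreen streptavidin donor/nickel chelate acceptor beads (10 ug/mL final), 30 min dark, luminescence read.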
# Sfp PPTase inh: inhibitors of Bacillus subtilis Sfp phosphopantetheinyl transferase; Biochemical Sfp PPTase activity, qHTS; Potency, µM, for inactives: largest response in the series, negative = inhibition, actives largely listed as inhibitors; actives 3.5% (n = 310,000);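 further: the enzyme is Sfp with the accession as filed and its product quenches rhodamine fluorescence; 0% = enzyme reaction without inhibitor and -100% = no enzyme wells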
#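 Compounds were incubated with enzyme (final 15 nM) for 15 min at room temperature before substrate addition started the reaction. Fluorescence at 525 nm excitation, 598 nm emission was recorded immediately and after 30 minutes.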
# The depositor's hits bear a star; ? = inconclusive; . = not tested or not shown; [ ] = remark or other dose. In the library only some 8.7% were active in any assay of this set; here they are far more common. The call rests on the fitted dose curve; in most records, active means well fitted curve in the direction sought with a large enough effect; inconclusive means small, poorly fitted or top-dose-only effect, or another doubt; inactive means no such curve, though single readings can be large; an effect the other way counts as inactive or inconclusive. Potency means the concentration at half of the fitted maximal effect.
SMILES,JMJD2A Tudor,12-LOX inh,BAZ2B block,G9a inh,HP1b chromo inh,Sfp PPTase inh
CCO/C=C1/C(=O)N(C(C)=O)c2ccccc21,-13%,-13%,-15%,10µM*,54%,?
CCOC(=O)C1CCN(C(=O)c2cc3cc(OCC)ccc3n2C)CC1,.,15%,.,.,.,.
C=CCN1C=C2C(=O)C(C)(OC(=O)c3cccs3)C(=O)C=C2C=C1CCCC(=O)OC (stereo unspecified),-29%,6%,79µM*,-6%[12.7 µM],11%,0%
CCc1cc(-c2[nH]ncc2-c2ccc3c(c2)OCO3)c(O)cc1O,32µM*,?,32µM*,?,?,13%
Cn1nc(C(=O)Nc2ncc(Cc3cccc(C(F)(F)F)c3)s2)c2ccccc2c1=O,.,13%,.,.,.,.
COc1ccc(NC(=O)CCc2c(OC)nc3c(c(C)nn3-c3ccccc3)c2C)cc1,.,-16%,.,.,.,.
O=C(CNCc1ccccc1Cl)Nc1ccc(C(=O)N2CCCCC2)cc1,?,-32%,22µM*,5.6µM*,?,?
O=C(O)Cc1sc(-c2ccc(Cl)cc2)nc1-c1ccccc1,25µM*,55%,0%,-47%[12.7 µM],?,15%
Cc1ccc(NC(=O)CCN2CCN(Cc3ccccc3)CC2)cc1Br,.,50µM*,.,.,.,.
COc1ccc(C(=O)Nc2ccc(-c3noc([C@@H]4CCCN4CC4CCCCC4)n3)cn2)cc1,.,-14%,.,.,.,.
CC1CN(c2nc(-c3ccsc3)nc3ccccc23)CCO1 (stereo unspecified),.,-10%,.,.,.,.
CCCNC(=O)N1CCC2(CC1)NCCc1c2[nH]c2ccccc12,.,23%,.,.,.,.
Cc1cc(Nc2cccc([N+](=O)[O-])c2)nc2ccccc12,.,-10%,.,.,.,.
O=C(NC1CC1)c1cc(-c2ccccc2)nc2ccccc12,.,-6%,.,.,.,.
COC(=O)c1cc(Cl)c(NC(=O)/C=C/c2ccc(Cl)cc2Cl)cc1OC,2%,0%,0%,-34%[59 µM],43%,5%
Cc1cc(NC(=O)C(C)OC(=O)c2cc3c(s2)CCCCCC3)no1 (stereo unspecified),.,3%,.,.,.,.
CN(Cc1ccccn1)C(=O)CC1C(=O)NCCN1Cc1cccc(Oc2ccccc2)c1 (stereo unspecified),-15%,-10%,-31%,45µM*,12%,-16%
COC(=O)c1c(C)sc(-c2c(-c3ccc4c(c3)OCCO4)[nH]c3c2c(=O)n(C)c(=O)n3C)c1O,-24%,-21%,-14%,-2%[59 µM],3%,.
COc1ccc(CNc2ccc(Cl)cc2)cc1Cn1ccnc1,50µM*,2%,25µM*,35µM*,?,14%
Oc1ccc(-c2n[nH]c(=S)n2Cc2ccco2)cc1,3.5µM*,?,-29%,2.8µM*,-9%,-2%
Cc1cccnc1NC(=O)c1ccc2nc(N)sc2c1,-2%,5%,4%,40µM*,14%,-16%
COc1ccc(CC2(CO)CCN(C/C=C/c3ccccc3OC)CC2)cc1,-20%,?,-2%,6%,12%,20%
O=C(CCN1C(=O)S/C(=C/c2ccc(F)cc2)C1=O)Nc1ccc(O)c(C(=O)O)c1,-25%,?,-20%,45µM*,12%[57 µM],10%
CCOc1ccc(Br)cc1S(=O)(=O)Nc1ccc(N2CCOCC2)cc1,-18%,0%,?,11µM*,-7%,3%
S=c1[nH]nc(-c2cccnc2)n1-c1ccccc1,7.9µM*,-26%,-30%,1.6µM*,21%,79µM*
SMILES,JMJD2A Tudor,12-LOX inh,BAZ2B block,G9a inh,HP1b chromo inh,Sfp PPTase inh
Brc1ccc(C=Nc2ccc(Nc3ccccc3)cc2)s1,28µM*,.,40µM*,8.9µM*,?,56µM*
O=C(c1ccco1)n1nc(-c2ccco2)nc1SCc1ccccc1,-15%,0%,5%,14%,30%,6%
C#CCOCCOCCOCCNc1nc(N2CCOCC2)nc(N2CCN(C(=O)[C@H](CCCCN)n3cc(CCC(=O)O)nn3)CC2)n1,-10%,-16%,.,.,23%,.
O=C(NC(C(=O)Nc1ccccc1)C1CCN(C(=O)c2cccc(F)c2)CC1)c1ccc(F)cc1 (stereo unspecified),.,6%,.,.,.,.
Cc1ccc(NC(=O)c2sccc2SCc2cccc(C(F)(F)F)c2)cc1,52%,?,52%,25µM*,144%,4%
CC(=O)Nc1ccc(C=CC=Cc2cccc([N+](=O)[O-])c2)cc1,79µM*,?,.,.,?,.
CCOc1ccc2nc(SC3CC(=O)N(c4ccc(OC)cc4)C3=O)sc2c1 (stereo unspecified),1%[57.1 µM],0%,-2%,13µM*,72%,-5%
COc1ccc2cc1Oc1ccc(cc1)CC1c3c(cc(OC)c4c3Oc3cc5c(cc3O4)CCNC5C2)CCN1C (stereo unspecified),11µM*,.,6.3µM*,?,?,?
Clc1ccc(C2=Nn3c(Cn4nnc5ccccc54)nnc3SC2)cc1,79µM*,?,?,.,?,32µM*
CCCN(C)C(=O)c1ccc(-c2nnc3ccc(NC(=O)C4CCC4)cn23)cc1,.,67%,.,.,.,.
CCOC(=O)c1c(CSc2ccsc2)n(C)c2cc(Br)c(O)c(CN(C)C)c12,?,?,?,32µM*,-24%,-21%
COc1ccc(CNC(=O)c2ccc3c(c2)CCN3S(=O)(=O)c2ccc(C)cc2)cc1,-7%,-12%,-18%,7%[59 µM],35%,.
CCC(C)/C=C/C1=CC2=C(Cl)C(=O)C3(C)OC(=O)C(C(=O)C(C)C(C)O)C3C2=CO1 (stereo unspecified),-35%,?,?,?,3%,32µM*
COc1cc(C#N)ccc1OCc1ccc(F)cc1Br,.,15%,.,.,.,.
CCC(=O)Nc1nnc(Sc2ccc(N(C)C)cc2)s1,-32%,0%,-29%,?,9%,0%
CNC(=O)[C@@H](c1ccccc1OC)N1CCC[C@H]1C(=O)NCC1CC1,.,13%[176 µM],.,.,.,.
CCc1ccccc1NC(=O)c1ccc([N+](=O)[O-])s1,-14%[57.1 µM],-5%,-29%,-33%,15%,21%
C[C@@H](NS(C)(=O)=O)c1onc(-c2cccnc2)c1C(=O)O,.,56µM*,.,.,.,.
Cn1cc(Br)c(C(=O)NC(=S)Nc2ccc(S(N)(=O)=O)cc2)n1,-7%[11.4 µM],?,-14%,45µM*,-2%,-81%
Cc1cc(C)c(S(=O)(=O)Nc2cc(SCC(=O)O)c(O)c3ccccc23)cc1C,22µM*,.,40µM*,2.2µM*,-95%,8.9µM*
